For 21 compounds, outcome and AC50 results are on record in PubChem BioAssay (EPA / NIEHS).

Structures are written as SMILES. Where “and” joins values, the source holds several entries; their conditions need not be identical. Equal values may be shown once. Records with an inconclusive call do not appear. A structure can be active in one record and inactive in another. Calls of active or inactive are those of the source. Rule for the calls, unless noted: active = hit-call score of the fitted dose curve at least 0.9, where 1 is the maximum; inactive = score below 0.9.

The nature of assay [1]: CCTE_Shafer_MEA_acute_LDH: CCTE's Lactate Dehydrogenase Assay for Cytotoxicity in the Neural Acute Assay, Shafer Lab (AID 2284086; active = hit-call score of the fitted dose curve at least 0.9, where 1 is the maximum;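 note: active means LDH release rises above DMSO vehicle level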). The gist of the method: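 Primary rat cortical neurons on 48-well MEA plates, treated on day 13 or 15 post-plating. After the 40-min recording with compound, medium LDH release was read by absorbance at 490 nm. Gain of signal was fitted against DMSO negative control.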

A short description of assay [2]: CCTE_Shafer_MEA_dev_mutual_information_norm: CCTE's Neural Network Formation Assay for Mutual Information Normalization, Shafer Lab (AID 2284091).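 For AC50: mutual information between electrodes summarised as area under curve across four recording days; potency is for a decrease in mutual information relative to DMSO.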 The gist of the method:
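Primary rat cortical neurons on PEI-coated 48-well MEA plates, 1.5 x 10^5 cells/well, exposed from day 0 through day 12 with re-dosing at DIV 5 and 9. Mutual information between electrodes recorded days 5, 7, 9, 12; trapezoidal AUC, loss-of-signal fit versus DMSO.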

A short description of assay [3]: CCTE_Shafer_MEA_dev_correlation_coefficient_mean: CCTE's Neural Network Formation Assay for Mean Correlation Coefficient, Shafer Lab (AID 2284093).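 For AC50: well mean pairwise spike train correlation integrated as AUC over recording days 5 to 12; potency fitted for loss of correlation relative to DMSO vehicle wells.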 The essentials: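 Primary rat cortical neurons on PEI-coated 48-well MEA plates (16 electrodes/well) were exposed from plating day 0 through DIV12, with compound renewed at DIV5 and 9. Pairwise spike correlations were averaged per well; trapezoidal AUC across DIV5, 7, 9, 12.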

Assay [4] can be described thus: UKN2_HCS_IMR90_neural_migration: University of Konstanz (UKN) Leist Lab Neural Crest Cell Migration Assay in human induced IMR90 Pluripotent Stem Cells (UKN2) (AID 2284204). To be noted: actives raise or lower the signal. The essentials: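 iPSC-derived IMR90 neural crest cells seeded around stoppers on PLO/laminin/fibronectin; migration started in N2-S medium with EGF/FGF, compounds added after 24 h for 24 h. Migration into cell-free area imaged after calcein-AM/Hoechst staining; bidirectional fit versus DMSO.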

The nature of assay [5]: UKN4_HCS_LUHMES_neurite_outgrowth: University of Konstanz (UKN) Leist Lab Neurite Outgrowth Assay in human LUHMES cells (UKN4) (AID 2284206). To be noted: actives raise or lower the signal. The essentials:
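LUHMES neuronal precursors differentiated 2 days, replated without cAMP/GDNF, then exposed to chemicals for 24 h. Neurite area imaged by high-content microscopy after calcein-AM staining; Hoechst H-33342 marks viability. Bidirectional fit versus DMSO.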

Assay [6] in a line: IUF_NPC1b_proliferation_BrdU_72hr: Leibniz Research Institute for Environmental Medicine (IUF) 72-hour Neural Progenitor Cell Bromodeoxyuridine (BrdU) Proliferation Assay (NPC1b) (AID 2284207). The essentials:
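BrdU luminescence ELISA quantified DNA synthesis over the last 16 h of a 72 h exposure, fitted against DMSO. Primary hNPC spheres from gestational week 16-19 cortex grown with EGF/FGF at 37C, pH 7.2-7.6.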

Assay [7] can be described thus: IUF_NPC1a_proliferation_area_72hr: Leibniz Research Institute for Environmental Medicine (IUF) 72-hour Neural Progenitor Cell Proliferation Area Assay (NPC1a) (AID 2284208). The gist of the method:
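Measured in 3D suspension: each well held one primary hNPC sphere grown with EGF and FGF at pH 7.2-7.6. Compound stayed on for 72 h, then area was imaged; spheres lacking growth factors defined reduced proliferation.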

Assay [8] in a line: IUF_NPC1_viability_72hr: Viability Assessment at 72 hours in the Leibniz Research Institute for Environmental Medicine (IUF) Neural Progenitor Cell Proliferation Assay (NPC1) (AID 2284209). The essentials:
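Human fetal-cortex neural progenitor spheres (0.25–0.35 mm, one per well) grown in EGF/FGF proliferation medium at 37C, pH 7.2-7.6, exposed 72 h without renewal; viability read as alamar blue resazurin-to-resorufin fluorescence relative to DMSO.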

The nature of assay [9]: CCTE_Mundy_HCI_Cortical_Synap_Neur_Matur_NeuriteSpotCountPerNeuriteLength: CCTE's Synaptogenesis and Neurite Maturation Assay in rat cortical cells for Neurite Spot Count per Neurite Length, Mundy Lab (AID 2284210). The gist of the method:
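Rat primary cortical cultures, AraC added at DIV 5 to suppress glia; chemical exposure from DIV 7 to DIV 12. Fixed cells stained for MAP2 and synaptophysin plus Hoechst; synaptophysin puncta per neurite length quantified by high-content imaging, relative to DMSO.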

The nature of assay [10]: CCTE_Mundy_HCI_Cortical_Synap_Neur_Matur_BPCount: CCTE's Synaptogenesis and Neurite Maturation Assay in rat cortical cells for Branch Point Count, Mundy Lab (AID 2284211). The essentials:
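Branch point number is quantified by automated imaging of fluorescently labelled neurites and synapses in rat primary cortical neurons exposed from DIV 7 to DIV 12. Activity is analysed relative to DMSO negative control.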

On to `CC(C)(C)CC(C)(C)c1ccc(O)cc1`, for which the result in [1] was inactive.

With `O=C(O)C(F)(F)C(F)(F)C(F)(F)C(F)(F)C(F)(F)C(F)(F)C(F)(F)C(F)(F)C(F)(F)C(F)(F)F`, the call in [1], in assay [2] and in assay [3] was inactive.

For the compound `CCOP(=S)(OCC)Oc1nc(Cl)c(Cl)cc1Cl`, the AC50 is 23.2 µM (active) and 15 µM (active) in assay [2]; 23.5 µM (active) and 15 µM (active) and 20.4 µM (active) in assay [3]; 218 µM (active) in assay [5]; 50 µM (active) in assay [9]; 26.7 µM (active) in [10]. The compound was classed as inactive in assay [2], in assay [4], in [6], in assay [7], in assay [8] and in [9].

With `COP(=O)(OC)O/C(=C\Cl)c1cc(Cl)c(Cl)cc1Cl`, the compound was called inactive in [2], in [3], in [4], in assay [9] and in assay [10]. The values for the AC50 in assay [6], in [7] and in assay [8] were 51.5 µM (active), 41.6 µM (active) and 34.3 µM (active), respectively.

For the compound `CCCCCCCCc1ccc(O)cc1`, in assay [1], the compound was classed as inactive.

In the case of `CC(C)(C)c1cc(O)ccc1O`, the result in [1] was inactive. Besides, the AC50 was 2.1 µM (active) in assay [2] and 6.2 µM (active) in assay [3].

For `O=C1C2(Cl)C3(Cl)C4(Cl)C(Cl)(Cl)C5(Cl)C3(Cl)C1(Cl)C5(Cl)C24Cl` (stereo not given), the outcome in assay [1] and in assay [9] was inactive. The AC50 is 0.125 µM (active) in assay [2]; 1.15 µM (active) in assay [3]; 2.17 µM (active) in [4]; 3.44 µM (active) in [5]; 22.7 µM (active) in assay [10].

`C[C@]12CCC(=O)C[C@@H]1CC[C@@H]1[C@@H]2CC[C@]2(C)[C@@H](O)CC[C@@H]12`: in assay [1], the outcome was inactive.

`CC(=O)OC(c1ccccc1)C(Cl)(Cl)Cl` (stereo not given): the result in assay [1] was inactive.

Consider `COC(=O)Cc1ccccc1`, for which, in assay [1], the outcome was inactive.

For `CC(C)(c1ccccc1)c1ccc(O)c(C(C)(C)c2ccccc2)c1`, the outcome in assay [1] was inactive.

On to `O=C(O)C(F)(F)C(F)(F)C(F)(F)C(F)(F)C(F)(F)C(F)(F)F`, for which the compound was called inactive in assay [2] and in assay [3].

`ClC1(Cl)C2(Cl)C3(Cl)C4(Cl)C(Cl)(Cl)C5(Cl)C3(Cl)C1(Cl)C5(Cl)C24Cl` (stereo not given): the AC50 in assay [2] is 2.05 µM (active); in [3] it was 2.41 µM (active).

As to `CC(=O)[O][Hg][c]1ccccc1`, the compound was called inactive in assay [1]. Moreover, the AC50 is 0.0082 µM (active) in assay [2] and 0.0159 µM (active) in assay [3].

With `CC(C)(OO)c1ccccc1`, the compound was called inactive in assay [1].

For the compound `Cn1sc(Cl)cc1=O`, the results for the AC50 in assay [2] and in assay [3] were 3.45 µM (active) and 4.5 µM (active), respectively.

As to `CCC(=O)C(CC(C)N(C)C)(c1ccccc1)c1ccccc1` (stereo not given), the figures for the AC50 in assay [2] and in assay [3] were 6.23 µM (active) and 7.25 µM (active), respectively.

On to `CCC(C)(C)c1ccc(O)c(C(C)(C)CC)c1`, for which the call in [1] was inactive.

With `O=C(O)C(Cl)(Cl)Cl`, the call in assay [1] was inactive.

In the case of `C=C(C)C(=O)[O][Sn]([CH2]CCC)([CH2]CCC)[CH2]CCC`, in assay [1], the outcome was inactive. Moreover, the AC50 in [2] is 0.0123 µM (active); in assay [3], 0.0288 µM (active); in [4] it was 0.168 µM (active); in assay [5] it was 0.0977 µM (active); in assay [9], 0.0607 µM (active); in [10] it was 0.0799 µM (active).

Turning to `O=C(Nc1ccc2[nH]ccc2c1)c1cc2cc(F)ccc2n1Cc1cccc(F)c1`, the compound was classed as inactive in [1].
